# From PubChem BioAssay AID903 (National Center for Advancing Translational Sciences (NCATS), 2007)
# Hit rate of the full screen: of about 55,000 compounds, about 340 (0.62%) were called active. A call without a number means that no potency is given here. Roughly 3% stayed inconclusive and do not appear here. The call rests on the fitted dose curve; in most records, active means well fitted cell-killing curve with a large enough effect; inconclusive means small, poorly fitted or top-dose-only effect; inactive means no such curve, though single readings can be large or run the other way. Only a selection was taken, and actives are over-represented in it overall.
# Assay: qHTS Screen for Compounds that Selectively Target Cancer Cells with p53 Mutations: Cytotoxicity of p53 Null Cells at the Permissive Temperature; further: nearly all actives have a fitted effect of over 55% in size
# Details: H1299-neo p53 null cells, ATP luminescence, 24 h, 32C; series mostly up to 46.1 µM
# Text: NIH Chemical Genomics Center [NCGC] NIH Molecular Libraries Screening Centers Network [MLSCN] MLSCN Grant: 1 X01 MH079844-01 Assay Submitter (PI): Dr. SUN, YI, University of Michigan NCGC Assay Overview: Synthetic Lethal Screen for Compounds to Kill Cancer Cells with p53 Mutation. Tumor suppressor gene p53 serves as a major cellular barrier against tumorigenesis. […] The goal of this screening is to identify small molecule probes that selectively kill cancer cells with mutations in p53. This screening was carried out using two lines of H1299 lung cancer cells. The H1299-p53 A138V line express a temperature sensitive p53 mutant (p53ts) in which the mutant p53 protein (A138V) is in the mutant confirmation when grown at 39C (the nonpermissive temperature) and in the wild type conformation when grown at 32C (the permissive temperature). A H1299-neo line (p53 null) grown at both 39C and 32C were used as counter-screens to filter out false positive associated with temperature shifting. The small molecular compounds that selectively target mutant p53-containing cancer cells were selected as candidate probes for further study. A cytotoxicity assay based on the measurement of ATP contents in cells was used in this screen. Concentration-responses of all the compounds in the library collection were determined in qHTS using the cell lines and temperature conditions as above.
# NCGC Assay Protocol Summary: Both the H1299-p53A138V and H1299-neo cell lines were provided by Dr.Yi Sun, a PI at the University Michigan. The cells were maintained and cultured at 37C. The resuspended frozen cells were used to plate the cells in the 1536-well assay plates at a density of 600 cells per well in 5 ul medium. The assay plates with the cells were incubated at 37C for 16 to 30 hours before the experiments. The library compounds in DMSO solution were added to the cells in assay plates and incubated 24 hours at 39C (for mutant p53 conformation) or 32C (for normal p53 conformation as control). An ATP_lite assay kit (PerkinElmer) was used to determine the cell viability. Tomaxifen (100uM) was used as the positive control for cell killing. Data were normalized to the controls for basal activity (DMSO only) and 100% killing (100uM tamoxifen). AC50 values were determined from concentration-response data modeled with the standard Hill equation. P53 assay protocol: 1. Reagent; 5 uL H1299-p53A138V or H1299-neo cell cells/well 2. Time; overnight; 37C incubation 3. Compounds; 23 nL; 5.9 nM to 46 uM 4. Controls; 23 nL; Tamoxifen 100 uM 5. Time; 24 hr; 32C incubation 6. Reagent; 3 uL; ATP_Lite reagent 7. Time; 20 min; Room Temperature 8. Detection; Luminescence; Viewlux plate reader Keywords: p53, synthetic lethal, cancer, cell viability, cytotoxicity, H1299 cell line, luminescence, MLSMR, MLSCN, NIH Roadmap, qHTS, NCGC
# Potency means the concentration at half of the fitted maximal effect.
row,Structure (SMILES),Potency
1,Cc1ccc(Cn2c(C)c3cnn(CC(=O)N4CCC5(CC4)OCCO5)c(=O)c3c2C)cc1,inactive
2,Cn1cc(/C=C/c2nc3ccccc3c(=O)n2-c2ccccc2)c2ccccc21,inactive
3,CC(C)Oc1ccc(NC(=O)c2cc3ccccc3o2)cc1,10 µM (active)
4,CCCCOc1ccc(C(=O)N2CC(=O)Nc3ccc(Br)cc3C2c2ccc(F)cc2)cc1 (stereo not given),inactive
5,CC(C)(C)c1ccc(S(=O)(=O)Nc2ccc(O)c(Sc3nc4ccccc4s3)c2)cc1,inactive
